We go through 15 compounds from PubChem BioAssay (NCI).

Among the test systems are T-47D breast; BT-549 breast; MDA-MB-435 melanoma; SW-620 colon; MCF7 breast; HCT-116 colon; HCC-2998 colon; KM12 colon.
Holding throughout (assay): NCI-60 one-dose screen, 48 h (100 = growth as untreated, 0 = no growth, -100 = all killed)
What all share (details): 10 µM unless noted

Structures are written as SMILES. The panel holds about 83,000 compounds, 20% with a hit somewhere; the sample as a whole holds those more often.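 Treatment: one concentration, 48 hours, 96-well format. Scoring: percent growth, with anything below 10 considered active.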 A number with no mark means an inactive call. Calls of active or inactive are those of the source.

As to `COc1cc(CCNc2nc3cc(N)cc(N)c3nc2-c2ccccc2)cc(OC)c1`, the growth in the assay with T-47D breast was -31% (active); with BT-549 breast it was 19.1%; in the assay with MDA-MB-435 melanoma, -56.8% (active); in the assay on SW-620 colon, -56.7% (active); with MCF7 breast, -79.9% (active); in the assay with HCT-116 colon, -35.9% (active). Further, the values for the growth in the assay on HCC-2998 colon and with KM12 colon were -5.77% (active) and 4.39% (active), respectively.
With `CC(=O)c1c(-c2ccc(OC(F)(F)F)cc2)nc2ccccn12`, the growth in the assay on T-47D breast was 80.6%; in the assay on BT-549 breast it was 91.3%; with MDA-MB-435 melanoma it was 102%; in the assay with SW-620 colon, 105%; in the assay with MCF7 breast, 89.8%; with HCT-116 colon, 80.8%. Moreover, the growth is 105% in the assay on HCC-2998 colon and 97% in the assay on KM12 colon.
For the compound `COc1ccc(C2CC(n3nnnc3-c3ccccc3)=NN2)cc1` (stereo not given), the growth in the assay on T-47D breast is 46.3%; with BT-549 breast it was 81.4%; in the assay with MDA-MB-435 melanoma it was 50.1%; in the assay on SW-620 colon, 50.6%; in the assay on MCF7 breast, 62%; with HCT-116 colon, 50.7%. Moreover, the growth is 72.3% in the assay on HCC-2998 colon and 49.3% in the assay with KM12 colon.
Take `O=S(=O)(c1ccc(N/N=C\c2ccccc2)cc1)c1ccc(N/N=C/c2ccccc2)cc1`: the growth is 56% in the assay on T-47D breast; 105% with BT-549 breast; 68.8% with MDA-MB-435 melanoma; 74% in the assay on SW-620 colon; 62.9% in the assay on MCF7 breast; 52.6% in the assay on HCT-116 colon. The figures for the growth in the assay with HCC-2998 colon and with KM12 colon were 66.4% and 66.9%, respectively.
For the compound `COc1ccc(/C=C/C(=O)c2ccc(OC)c(OC)c2)cc1O`, the growth in the assay on T-47D breast was 75.7%; with BT-549 breast it was 85.2%; in the assay on MDA-MB-435 melanoma, 75%; in the assay on SW-620 colon, 17.1%; in the assay with MCF7 breast it was 51.6%; in the assay on HCT-116 colon it was 20.3%. Also, the results for the growth with HCC-2998 colon and in the assay with KM12 colon were 102% and 70.6%, respectively.
`CS(=O)(=O)OCCN(CCOS(C)(=O)=O)c1ccc(/C=N/Nc2ccc([N+](=O)[O-])cc2[N+](=O)[O-])cc1`: the growth with T-47D breast is 76%; with BT-549 breast, 99.3%; in the assay on MDA-MB-435 melanoma it was 94.1%; in the assay with SW-620 colon, 73.4%; with MCF7 breast, 66.5%; with HCT-116 colon, 83.9%. Also, the growth with HCC-2998 colon is 80.2%; in the assay with KM12 colon, 99.6%.
As for `O=C(O)/C=C\C(=O)N1C/C(=C\c2ccccc2Cl)C(=O)/C(=C/c2ccccc2Cl)C1`, the growth in the assay with T-47D breast is 7.54% (active); with BT-549 breast it was -57% (active); in the assay with MDA-MB-435 melanoma, -11.3% (active); in the assay on SW-620 colon, -50% (active); in the assay on MCF7 breast, 3.37% (active); with HCT-116 colon, -97.2% (active). In addition, the growth with HCC-2998 colon was -91.8% (active); in the assay on KM12 colon, -71.9% (active).
Regarding `CCC(=O)c1ccc(O)c(OC)c1`, the growth was 109% in the assay on T-47D breast; 114% with BT-549 breast; 114% with MDA-MB-435 melanoma; 101% in the assay with SW-620 colon; 108% in the assay with MCF7 breast; 91.2% with HCT-116 colon. For the same compound, the results for the growth in the assay on HCC-2998 colon and in the assay on KM12 colon were 101% and 113%, respectively.
For `O=C1CCCN1c1cccc2cccnc12`, the growth with T-47D breast is 97.5%; in the assay with BT-549 breast it was 109%; in the assay on MDA-MB-435 melanoma, 100%; with SW-620 colon, 101%; in the assay with MCF7 breast it was 93.3%; in the assay with HCT-116 colon, 102%. Also, the growth with HCC-2998 colon was 86.7%; with KM12 colon, 102%.
With `CCCC/C(=N\N=C(N)N)c1ccc(F)cc1`, the growth in the assay on T-47D breast was 38.9%; in the assay on BT-549 breast, 21.6%; in the assay with MDA-MB-435 melanoma, -19.8% (active); with SW-620 colon, 23.8%; in the assay on MCF7 breast, 13.1%; in the assay with HCT-116 colon, 21.1%. The growth in the assay on HCC-2998 colon was 37%; in the assay with KM12 colon, 15.7%.
For `C=C(C)[C@@H]1CC[C@]2(CO)CC[C@]3(C)[C@H](CC[C@@H]4[C@@]5(C)CCCNC(C)(C)[C@@H]5CC[C@]43C)[C@@H]12`, the growth was 36.5% in the assay on T-47D breast; 77.1% in the assay with BT-549 breast; 13.5% with MDA-MB-435 melanoma; -66.5% (active) in the assay with SW-620 colon; -12.6% (active) in the assay on MCF7 breast; -78.9% (active) in the assay on HCT-116 colon. The growth with HCC-2998 colon is -5.02% (active); with KM12 colon, 23.2%.
As to `C#CCNC(=O)[C@H](Cc1ccccc1)NC(=O)[C@]12CC[C@@H](C(=C)C)[C@@H]1[C@H]1CC[C@@H]3[C@@]4(C)Cc5c([nH]c6ccccc56)C(C)(C)[C@@H]4CC[C@@]3(C)[C@]1(C)CC2`, the growth with T-47D breast is 75.3%; with BT-549 breast, 105%; in the assay on MDA-MB-435 melanoma, 105%; with SW-620 colon, 111%; with MCF7 breast, 85.3%; with HCT-116 colon, 85.9%. Further, the values for the growth in the assay on HCC-2998 colon and in the assay with KM12 colon were 109% and 103%, respectively.
As for `COc1cc2ncnc(Nc3ccc(C(=O)/C=C/c4ccc(C(F)(F)F)cc4F)cc3)c2cc1OC`, the growth is 131% with T-47D breast; 93.6% in the assay with BT-549 breast; 84.2% in the assay on MDA-MB-435 melanoma; 110% with SW-620 colon; 64.6% with MCF7 breast; -62.7% (active) with HCT-116 colon. The growth in the assay with HCC-2998 colon is 109%; with KM12 colon, 83.4%.
Turning to `Cc1[nH]n(C(=O)c2ccncc2)c(=O)c1N=Nc1ccc(F)c(Cl)c1`, the growth was 99.7% in the assay with T-47D breast; 103% in the assay on BT-549 breast; 112% with MDA-MB-435 melanoma; 99.8% with SW-620 colon; 92.1% in the assay with MCF7 breast; 103% with HCT-116 colon. Besides, the growth with HCC-2998 colon is 110%; in the assay with KM12 colon it was 105%.
Turning to `COc1ccc(-c2nc(SCC(C)C)nc(N/N=C(/C)c3ccc(OC)c(OC)c3)c2C#N)cc1`, the growth in the assay with T-47D breast was 54.7%; with BT-549 breast, 97.8%; in the assay with MDA-MB-435 melanoma, 87.9%; in the assay on SW-620 colon, 84.4%; in the assay on MCF7 breast it was 80.6%; with HCT-116 colon it was 96.6%. Also, the growth was 92.4% with HCC-2998 colon and 74% in the assay on KM12 colon.
